Laboratory results: paper PMC7862700, “An all-to-all approach to the identification of sequence-specific readers for epigenetic DNA modifications on cytosine”

How the values were obtained:
Experiment in all cases: DAPPL (digital affinity profiling via proximity ligation, sequencing); 10 mM Tris-HCl pH 7.5, 50 mM NaCl, 1 mM DTT, 4% glycerol, room temperature, 30 min; GST-TFs on glutathione beads, 16-mer random dsDNA library, 0.1% formaldehyde crosslink after washing; high values mean tight binding
Conditions in all cases: protein: recombinant; tags: N-terminal GST; dsDNA, one strand shown
ERF = molecular target: T1, ERF (Homo sapiens, UniProt P50548 1-548)
T1 sequence: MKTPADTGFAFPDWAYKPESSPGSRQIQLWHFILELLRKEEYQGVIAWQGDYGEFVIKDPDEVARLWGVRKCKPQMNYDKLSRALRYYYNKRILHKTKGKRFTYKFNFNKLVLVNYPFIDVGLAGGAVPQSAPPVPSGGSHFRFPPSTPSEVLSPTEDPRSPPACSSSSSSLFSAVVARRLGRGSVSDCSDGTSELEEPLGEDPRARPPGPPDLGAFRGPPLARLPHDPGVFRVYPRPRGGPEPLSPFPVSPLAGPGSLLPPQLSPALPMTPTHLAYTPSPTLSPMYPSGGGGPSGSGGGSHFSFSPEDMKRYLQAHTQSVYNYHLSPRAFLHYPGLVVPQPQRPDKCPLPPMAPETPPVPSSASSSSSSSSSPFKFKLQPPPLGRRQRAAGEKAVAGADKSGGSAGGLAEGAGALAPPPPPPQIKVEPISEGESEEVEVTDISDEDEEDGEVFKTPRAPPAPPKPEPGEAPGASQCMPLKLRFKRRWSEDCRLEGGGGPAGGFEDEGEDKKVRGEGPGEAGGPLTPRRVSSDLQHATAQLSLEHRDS
Method in brief: (§1)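 Sequencing on an Illumina NextSeq500 followed washing, crosslinking with 0.1% formaldehyde, proximity ligation (BsaI/T4 ligase, 1 h, 37 °C) and PCR amplification of pools that had been incubated for 30 min at room temperature with 200 nmole of a random double-stranded 16-mer DNA library in Tris/NaCl/DTT/glycerol buffer. Each pool held DNA-barcoded human transcription factors, expressed in yeast as GST fusions and captured on glutathione beads, plus a tag-only sample. Binding signal is a hexamer's read frequency for a factor divided by its frequency in the tag-only sample.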

ETV3L = molecular target: T2, ETV3L (Homo sapiens, UniProt Q6ZN32 1-361)
T2 sequence: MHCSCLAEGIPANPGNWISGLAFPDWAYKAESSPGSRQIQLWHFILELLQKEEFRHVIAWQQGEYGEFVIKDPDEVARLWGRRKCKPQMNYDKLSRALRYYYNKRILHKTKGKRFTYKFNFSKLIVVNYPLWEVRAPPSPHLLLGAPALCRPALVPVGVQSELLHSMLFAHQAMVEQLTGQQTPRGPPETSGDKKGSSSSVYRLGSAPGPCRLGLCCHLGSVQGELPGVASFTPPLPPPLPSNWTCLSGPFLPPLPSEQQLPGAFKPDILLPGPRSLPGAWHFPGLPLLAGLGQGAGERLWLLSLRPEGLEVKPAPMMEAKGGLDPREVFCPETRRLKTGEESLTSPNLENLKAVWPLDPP
Method in brief: as §1

ETS2 = molecular target: T3, ETS2 (Homo sapiens, UniProt P15036 1-469)
T3 sequence: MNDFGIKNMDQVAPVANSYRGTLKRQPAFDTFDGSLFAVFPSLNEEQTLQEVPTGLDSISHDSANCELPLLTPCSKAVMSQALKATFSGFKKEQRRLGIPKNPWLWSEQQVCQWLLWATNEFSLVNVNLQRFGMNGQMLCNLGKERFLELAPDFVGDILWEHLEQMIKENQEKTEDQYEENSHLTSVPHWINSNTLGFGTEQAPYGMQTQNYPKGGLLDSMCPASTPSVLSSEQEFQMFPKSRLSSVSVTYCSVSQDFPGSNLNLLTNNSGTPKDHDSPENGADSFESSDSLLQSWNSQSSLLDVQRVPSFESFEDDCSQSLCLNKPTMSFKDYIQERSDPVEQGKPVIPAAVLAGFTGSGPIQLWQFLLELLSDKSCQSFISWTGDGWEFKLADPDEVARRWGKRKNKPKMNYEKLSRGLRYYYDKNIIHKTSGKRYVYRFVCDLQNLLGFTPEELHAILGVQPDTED
Method in brief: as §1

SPDEF = molecular target: T4, SPDEF (Homo sapiens, UniProt O95238 1-335)
T4 sequence: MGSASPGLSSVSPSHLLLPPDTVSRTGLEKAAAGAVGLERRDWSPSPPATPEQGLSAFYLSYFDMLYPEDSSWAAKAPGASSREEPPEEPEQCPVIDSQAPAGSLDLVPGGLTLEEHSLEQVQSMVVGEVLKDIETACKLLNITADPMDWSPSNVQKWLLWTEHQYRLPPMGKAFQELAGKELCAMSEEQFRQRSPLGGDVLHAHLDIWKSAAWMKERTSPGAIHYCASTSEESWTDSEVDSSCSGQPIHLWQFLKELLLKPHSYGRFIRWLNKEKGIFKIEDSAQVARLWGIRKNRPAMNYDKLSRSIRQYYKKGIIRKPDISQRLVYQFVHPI
Method in brief: as §1

ETV7 = molecular target: T5, ETV7 (Homo sapiens, UniProt Q9Y603 1-341)
T5 sequence: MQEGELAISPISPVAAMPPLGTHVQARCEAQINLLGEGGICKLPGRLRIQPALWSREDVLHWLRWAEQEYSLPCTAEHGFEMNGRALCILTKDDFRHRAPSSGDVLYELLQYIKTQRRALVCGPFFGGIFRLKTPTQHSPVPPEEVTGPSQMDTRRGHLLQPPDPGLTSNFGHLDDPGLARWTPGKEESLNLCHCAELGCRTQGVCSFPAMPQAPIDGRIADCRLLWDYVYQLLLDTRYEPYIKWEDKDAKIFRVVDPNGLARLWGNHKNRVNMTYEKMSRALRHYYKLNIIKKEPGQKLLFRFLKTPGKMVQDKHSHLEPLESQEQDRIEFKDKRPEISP
Method in brief: as §1

ELF5 = molecular target: T6, ELF5 (Homo sapiens, UniProt Q9UKW6-2 1-255)
T6 sequence: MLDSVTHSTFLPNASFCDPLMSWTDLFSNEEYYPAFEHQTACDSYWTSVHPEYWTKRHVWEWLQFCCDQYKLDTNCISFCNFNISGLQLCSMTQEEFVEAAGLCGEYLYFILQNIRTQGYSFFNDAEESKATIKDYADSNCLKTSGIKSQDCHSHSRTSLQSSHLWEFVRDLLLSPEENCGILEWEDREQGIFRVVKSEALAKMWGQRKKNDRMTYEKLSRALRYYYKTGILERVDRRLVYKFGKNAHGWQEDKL
Method in brief: as §1

ETV3 = molecular target: T7, ETV3 (Homo sapiens, UniProt P41162-2 1-143)
T7 sequence: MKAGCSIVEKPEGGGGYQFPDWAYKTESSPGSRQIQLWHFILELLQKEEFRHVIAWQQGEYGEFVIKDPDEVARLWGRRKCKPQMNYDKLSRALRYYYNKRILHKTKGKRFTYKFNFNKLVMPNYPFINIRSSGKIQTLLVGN
Method in brief: as §1

ETV6 = ETV6 (Homo sapiens, UniProt P41212 1-452)
Chain of ETV6 (P41212 whole entry): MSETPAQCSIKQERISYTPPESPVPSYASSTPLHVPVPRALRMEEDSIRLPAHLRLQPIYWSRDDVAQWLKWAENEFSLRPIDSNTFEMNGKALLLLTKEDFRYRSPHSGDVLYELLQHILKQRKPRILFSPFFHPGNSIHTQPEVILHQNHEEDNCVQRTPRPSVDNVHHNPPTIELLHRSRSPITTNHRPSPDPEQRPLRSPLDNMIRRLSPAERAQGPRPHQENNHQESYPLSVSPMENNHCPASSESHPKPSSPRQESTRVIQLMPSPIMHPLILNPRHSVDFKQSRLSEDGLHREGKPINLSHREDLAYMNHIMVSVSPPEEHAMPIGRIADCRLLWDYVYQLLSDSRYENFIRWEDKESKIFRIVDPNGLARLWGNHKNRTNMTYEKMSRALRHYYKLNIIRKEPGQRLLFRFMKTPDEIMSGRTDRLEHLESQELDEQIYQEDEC
Method in brief: as §1

Sequence	binding signal (ERF)	binding signal (ETV3L)	binding signal (ETS2)	binding signal (SPDEF)	binding signal (ETV7)	binding signal (ELF5)	binding signal (ETV3)	binding signal (ETV6)
ATTGTC	1.23 fold enrichment (6-mer frequency, TF over GST control)	1.14 fold enrichment (6-mer frequency, TF over GST control)	1.17 fold enrichment (6-mer frequency, TF over GST control)	1.17 fold enrichment (6-mer frequency, TF over GST control)	1.23 fold enrichment (6-mer frequency, TF over GST control)	1.2 fold enrichment (6-mer frequency, TF over GST control)	1.22 fold enrichment (6-mer frequency, TF over GST control)	1.13 fold enrichment (6-mer frequency, TF over GST control)
CCGCGC	1.23 fold enrichment (6-mer frequency, TF over GST control)	1.08 fold enrichment (6-mer frequency, TF over GST control)	1.21 fold enrichment (6-mer frequency, TF over GST control)	1.17 fold enrichment (6-mer frequency, TF over GST control)	1.06 fold enrichment (6-mer frequency, TF over GST control)	1.18 fold enrichment (6-mer frequency, TF over GST control)	1.19 fold enrichment (6-mer frequency, TF over GST control)	1.15 fold enrichment (6-mer frequency, TF over GST control)
CCTGCA	1.08 fold enrichment (6-mer frequency, TF over GST control)	1.32 fold enrichment (6-mer frequency, TF over GST control)	1.26 fold enrichment (6-mer frequency, TF over GST control)	1.37 fold enrichment (6-mer frequency, TF over GST control)	1.24 fold enrichment (6-mer frequency, TF over GST control)	1.3 fold enrichment (6-mer frequency, TF over GST control)	1.22 fold enrichment (6-mer frequency, TF over GST control)	1.28 fold enrichment (6-mer frequency, TF over GST control)
CACAAC	1.36 fold enrichment (6-mer frequency, TF over GST control)	1.29 fold enrichment (6-mer frequency, TF over GST control)	1.25 fold enrichment (6-mer frequency, TF over GST control)	1.25 fold enrichment (6-mer frequency, TF over GST control)	1.13 fold enrichment (6-mer frequency, TF over GST control)	1.28 fold enrichment (6-mer frequency, TF over GST control)	1.22 fold enrichment (6-mer frequency, TF over GST control)	1.24 fold enrichment (6-mer frequency, TF over GST control)
GAAACG	1.27 fold enrichment (6-mer frequency, TF over GST control)	1.18 fold enrichment (6-mer frequency, TF over GST control)	1.17 fold enrichment (6-mer frequency, TF over GST control)	1.23 fold enrichment (6-mer frequency, TF over GST control)	1.4 fold enrichment (6-mer frequency, TF over GST control)	1.29 fold enrichment (6-mer frequency, TF over GST control)	1.28 fold enrichment (6-mer frequency, TF over GST control)	1.34 fold enrichment (6-mer frequency, TF over GST control)
ATCTTT	1.22 fold enrichment (6-mer frequency, TF over GST control)	1.34 fold enrichment (6-mer frequency, TF over GST control)	1.18 fold enrichment (6-mer frequency, TF over GST control)	1.17 fold enrichment (6-mer frequency, TF over GST control)	1.13 fold enrichment (6-mer frequency, TF over GST control)	1.21 fold enrichment (6-mer frequency, TF over GST control)	1.21 fold enrichment (6-mer frequency, TF over GST control)	1.2 fold enrichment (6-mer frequency, TF over GST control)
AAGGTA	1.05 fold enrichment (6-mer frequency, TF over GST control)	1.14 fold enrichment (6-mer frequency, TF over GST control)	1.11 fold enrichment (6-mer frequency, TF over GST control)	1.16 fold enrichment (6-mer frequency, TF over GST control)	1.18 fold enrichment (6-mer frequency, TF over GST control)	1.06 fold enrichment (6-mer frequency, TF over GST control)	1.09 fold enrichment (6-mer frequency, TF over GST control)	1.19 fold enrichment (6-mer frequency, TF over GST control)
GATATC	1.56 fold enrichment (6-mer frequency, TF over GST control)	1.46 fold enrichment (6-mer frequency, TF over GST control)	1.49 fold enrichment (6-mer frequency, TF over GST control)	1.92 fold enrichment (6-mer frequency, TF over GST control)	1.34 fold enrichment (6-mer frequency, TF over GST control)	1.74 fold enrichment (6-mer frequency, TF over GST control)	1.61 fold enrichment (6-mer frequency, TF over GST control)	1.51 fold enrichment (6-mer frequency, TF over GST control)
